Growth data for 25 compounds are collected here from PubChem BioAssay (NCI).

Common to all, as to experiment: NCI-60 one-dose screen, 48 h (100 = growth as untreated, 0 = no growth, -100 = all killed)
What all share (conditions): 10 µM unless noted

Assay [1] has as its system T-47D breast.
The subject of assay [2] is MDA-MB-435 melanoma.
The subject of assay [3] is SW-620 colon.
The test system of assay [4] is MCF7 breast.
Assay [5] concerns HCT-116 colon.
Assay [6] deals with HCC-2998 colon.
Assay [7] has as its system KM12 colon.

SMILES strings stand for the structures. The panel holds about 83,000 compounds, 20% with a hit somewhere; the sample as a whole holds those more often.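 In brief: 96-well plates, 48 h treatment, single concentration, percent growth endpoint.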 Values without a mark were called inactive. Active and inactive are the calls of the source. The calls were made as follows: active = growth percent below 10; inactive = the rest. *1 amine or outer side, *2 acyl side, *3 side chain or, on linkers, in order; H or OH if unused. Where a SMILES comes first, the peptide text is derived from it. [ ]: non-standard residue; d: D form. The star is where a group is joined. X5 = CCC(=O)CC1CC(C)CC(C(=O)[*:2])N1[*:1]; X4 = CCCCCCCCC(C)C(=O)*; Aib = CC(C)(N)C(=O)O; X6 = CC(CN(C)CCO)N*

In the case of `N#CCc1cccc2ccccc12`, the growth in assay [1] is 105%; in assay [2], 119%; in assay [3] it was 105%; in assay [4], 87.4%; in assay [5] it was 106%; in assay [6], 109%. For the same compound, the growth in assay [7] is 110%.

In the case of `CN=C(N)N/N=C(\c1ccccc1)c1ccc(Br)cc1`, the growth in assay [1] is 39.3%; in assay [2], -60.8% (active); in assay [3], 29.4%; in assay [4], 4.81% (active); in assay [5], 8.58% (active); in assay [6] it was -61.1% (active). The growth in assay [7] was 9.22% (active).

Regarding `Fc1ccc(NCCS)cc1`, the growth in assay [1] is 103%; in assay [2], 107%; in assay [3], 102%; in assay [4], 90%; in assay [5] it was 111%; in assay [6], 96.7%. Also, the growth in assay [7] is 98.3%.

Regarding `NNc1ccc(Cl)cc1Cl`, the growth is 52% in assay [1]; 96.6% in assay [2]; 53.7% in assay [3]; 74.8% in assay [4]; 87.1% in assay [5]; 93.9% in assay [6]. Besides, the growth in assay [7] is 51.3%.

`O=C1/C(=C/c2ccccc2)CCC/C1=C\c1ccccc1`: the growth was 82% in assay [1]; 13.2% in assay [2]; 22% in assay [3]; 30.7% in assay [4]; -79% (active) in assay [5]; 81.4% in assay [6]. Besides, in assay [7], the growth is 10.1%.

On to `O=[N+]([O-])c1ccc([I+]c2ccccc2)cc1`, for which the growth in assay [1] was -20% (active); in assay [2] it was 20.8%; in assay [3], 19.5%; in assay [4] it was -29% (active); in assay [5], -31.4% (active); in assay [6], 46.1%. Besides, in assay [7], the growth is -75.7% (active).

Consider `Cc1ccc(Nc2ccc(O)c3c2C(=O)c2c(O)ccc(Nc4ccc(C)cc4)c2C3=O)cc1`, for which the growth is 96.9% in assay [1]; 104% in assay [2]; 103% in assay [3]; 93.5% in assay [5]; 113% in assay [6]; 112% in assay [7].

With `CCCCCCCCCCCC1N=C(N)N=C(N)N1c1cccc(Br)c1` (configuration not stated), the growth in assay [1] was 38.4%; in assay [2] it was 22.4%; in assay [3] it was -93.9% (active); in assay [4], -87.8% (active); in assay [5] it was -100% (active); in assay [6], -87.7% (active). The growth in assay [7] is -91.8% (active).

For `COC(=O)[C@]1(C)CCC[C@]2(C)c3ccc(C(C)C)cc3C(=O)[C@@H](Br)[C@@H]12`, the growth in assay [1] is 53.1%; in assay [2], 91.8%; in assay [3], 86.3%; in assay [4] it was 57.6%; in assay [5], 85.3%; in assay [6], 106%. Moreover, in assay [7], the growth was 104%.

`Oc1c(Cl)cc(Cl)cc1C=NCC1CCC(CN=Cc2cc(Cl)cc(Cl)c2O)CC1` (configuration not stated): the growth in assay [1] is 71.4%; in assay [2] it was 88.8%; in assay [3], 116%; in assay [4], 78.1%; in assay [5], 74.9%; in assay [6] it was 107%. The growth in assay [7] is 93.6%.

For `NC(=Nc1nc(-c2ccccn2)cc2ccccc12)c1ccccn1`, the growth in assay [1] was 16.4%; in assay [2] it was 22.9%; in assay [3] it was 11.8%; in assay [4] it was 9.19% (active); in assay [5], 5.82% (active); in assay [7], 16%.

Consider `CN(C)c1ccc(C(C#N)(c2ccccc2)c2ccc(N(C)C)cc2)cc1`, for which the growth in assay [1] was 41.8%; in assay [2], 84.2%; in assay [3] it was 43.3%; in assay [5], 30.8%; in assay [6], 51.2%; in assay [7], 65.5%.

For the compound `CCCCCCCCCCCCCCCCCC1=NCCCN1CCO`, the growth in assay [1] is 103%; in assay [2], 115%; in assay [3], 98.9%; in assay [4], 86.7%; in assay [5], 114%; in assay [6], 93.4%. Besides, the growth in assay [7] is 106%.

Consider `O=C1C=CC(O)=CC1=P(c1ccccc1)(c1ccccc1)c1ccccc1`, for which the growth was 96.3% in assay [1]; 103% in assay [2]; 98.2% in assay [3]; 91.7% in assay [4]; 88% in assay [5]; -29.4% (active) in assay [6]. For the same compound, the growth in assay [7] is 99.7%.

Turning to `CN(C)c1ccc(/C=C/c2sc3ccc4ccccc4c3[n+]2C)cc1`, the growth in assay [1] was -10.9% (active); in assay [2] it was -34.8% (active); in assay [3], -63.9% (active); in assay [5] it was -71.8% (active); in assay [6], -91.5% (active); in assay [7], -63% (active).

`CCNc1nnnn1CC`: the growth in assay [1] is 106%; in assay [2], 107%; in assay [3], 104%; in assay [4], 95.7%; in assay [5] it was 102%; in assay [6] it was 110%. Besides, the growth in assay [7] is 110%.

As to `CCC(=O)c1cc([N+](=O)[O-])c(Br)s1`, the growth is -46.2% (active) in assay [1]; 96.9% in assay [2]; 35.4% in assay [3]; 62.6% in assay [4]; 1.06% (active) in assay [5]; 92.7% in assay [6]. In addition, the growth in assay [7] was 93.8%.

In the case of `Cc1ccc(/C=C2\CNC/C(=C\c3ccc(C)cc3)C2=O)cc1`, the growth in assay [1] is 14%; in assay [2] it was -47.5% (active); in assay [3] it was -44.1% (active); in assay [5], -60% (active); in assay [6] it was -81.3% (active); in assay [7], -78.6% (active).

For `CCCCCCCCC(C)C(=O)N1CCCC1C(=O)N1C(CC(=O)CC)CC(C)CC1C(=O)NC(C)C(=O)NC(C)(C)C(=O)NC(C)(C)C(=O)NC(C(=O)NC(C)C(=O)NC(C)(C)C(=O)NC(C)(C)C(=O)NC(C)CN(C)CCO)C(C)CC` (configuration not stated) (X4-P[X5]A[Aib][Aib]IA[Aib][Aib]-X6; configuration not given here), the growth in assay [1] is -16.5% (active); in assay [2], -18.8% (active); in assay [3], -81.4% (active); in assay [4], -80.7% (active); in assay [5], -88.8% (active); in assay [7] it was -75.8% (active).

For `c1ccc(-c2cccc(-c3ccccn3)n2)nc1`, the growth was 38.1% in assay [1]; 33.9% in assay [2]; 29.6% in assay [3]; 14.1% in assay [4]; 6.59% (active) in assay [5]; 18.7% in assay [6]. In assay [7], the growth is 27.6%.

On to `O=C1C(=O)c2cc([N+](=O)[O-])ccc2-c2ccccc21`, for which the growth in assay [1] is -35.6% (active); in assay [2], -79.3% (active); in assay [3], -81.1% (active); in assay [4], -55.3% (active); in assay [5], -92.5% (active); in assay [6], 65.9%. Besides, the growth in assay [7] was -81.7% (active).

With `O=C1C=CC(=O)N1c1cccc2c1CCCC2`, the growth was 86.5% in assay [1]; 88.5% in assay [2]; 99.6% in assay [3]; 88.3% in assay [4]; 95% in assay [5]; 118% in assay [6]. Also, the growth in assay [7] is 109%.

As for `O=C(O)c1cccc2cccc(-c3c4ccc(=O)c(O)c-4oc4c(O)c(O)ccc34)c12`, the growth was 98.9% in assay [1]; 100% in assay [2]; 97.3% in assay [3]; 91.2% in assay [5]; 96.2% in assay [6]; 96% in assay [7].

In the case of `CC(=O)OC1CC2CCC1(C)C2(C)C` (configuration not stated), the growth is 99.2% in assay [1]; 96.4% in assay [2]; 98.1% in assay [3]; 103% in assay [4]; 107% in assay [5]; 108% in assay [6]. For the same compound, in assay [7], the growth is 104%.

On to `CCC[CH2][Sn]1([CH2]CCC)[O]C2C(CO)OC(n3ccc(N)nc3=O)C2[O]1` (configuration not stated), for which the growth in assay [1] is -68.8% (active); in assay [2], -75.5% (active); in assay [3] it was -77.1% (active); in assay [5], -73.6% (active); in assay [6], -19.2% (active); in assay [7] it was 7.12% (active).
